Screens as filed in PubChem BioAssay.
Hits are enriched below; roughly 3% of the tested compounds scored in any of these assays.
CF NFkB inh: inhibitors of PAF-induced NF-kB signaling, primary screen, cell-based, GFP fluorescence, uHTS; AID 588850, 2011; 360,000 tested, 0.86% active; KKLEB NF-kB-GFP reporter, GFP fluorescence overnight; inhibition, % at 5 µM;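 active = at least 50% inhibition at 5 µM, scaled per plate between neutral and stimulator controls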;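 note: PAF is a Pseudomonas aeruginosa culture filtrate used as stimulus; plate controls were PAF-stimulated DMSO wells for no effect and unstimulated DMSO wells for full effect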
Peg3 prom inh: Peg3 promoter-driven luciferase inhibitors, primary screen, cell-based, HeLa, luciferase luminescence; inhibition, % at 20 µM; 360,000 tested, 1.7% active; AID 588405, 2011; HeLa PEG-Prom luciferase reporter, overnight;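 active = inhibition of at least 50% at 20 µM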
EBV LMP1 NFkB: EBV LMP1-driven NF-kappaB luciferase reporter inhibitors, primary screen, cell-based, luminescence, single point; 350,000 tested, 0.69% active; inhibition, % at 12.5 µM; LMP1-induced NF-kappaB luciferase reporter cells; in the data active = inhibition above about 41%;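 note: 0% = neutral control wells and 100% = reference inhibitor control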
KKLEB tox: cytotoxicity in KKLEB CF airway cells, primary screen, cytotoxicity control for CF NF-kB inhibitor project, cell-based, uHTS, fluorescence assay plates; KKLEB CF airway cells viability, ATPlite luminescence, overnight; active compounds read low; cells stimulated with P. aeruginosa culture filtrate; activity change (cytotoxicity), % at 5 µM; 360,000 tested, 0.36% active; AID 602141, 2011;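 active = corrected activity change at or below -50% at 5 µM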
MITF TRPM1 inh: inhibitors of MITF-dependent TRPM1 promoter reporter, primary screen, cell-based, SK-MEL-5, single point, luciferase | SK-MEL-5 TRPM1 promoter luciferase, 24 h | inhibition, % at 12.5 µM | 330,000 tested, 0.83% active | AID 488899, 2010;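 active = mean inhibition across replicates of 60% or more, whatever share of single replicates reaches that level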
HIF-2a inh: HIF-2a reporter inhibitors, primary screen, luminescence, 786-0 RCC cells. 786-0 RCC cells HIF-2a reporter, luciferase luminescence, overnight. inhibition, % at 18.8 µM. 360,000 tested, 0.72% active. AID 624352, 2012;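 active = inhibition of the luminescence signal of 40% or more relative to plate controls, in a single-dose primary screen at 18.75 µM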
An asterisk follows results filed as active; ? = inconclusive; . = not tested or not shown.

SMILES	CF NFkB inh	Peg3 prom inh	EBV LMP1 NFkB	KKLEB tox	MITF TRPM1 inh	HIF-2a inh
O=C(COC(=O)CNC(=O)c1ccccc1)NC12CC3CC(CC(C3)C1)C2	-12	6	-3	4	.	4
CC1=NN(c2ccc(C)cc2)C(=O)/C1=C/c1ccc(-c2cc([N+](=O)[O-])ccc2O)o1	54*	17	-10	-41	6	-13
CN(C)CCN(C(=O)CCS(=O)(=O)c1ccccc1)c1nc2c(F)cccc2s1	16	-21	-1	9	-12	5
COCCNC(=O)c1ccc(-c2cn[nH]c2)c2ccoc12	21	-18	.	-20	.	-27
O=CNc1cc(-c2ccccc2)cn2c(-c3ccc(F)c(Cl)c3)cnc12	0	10	.	-16	.	-13
CC(C)(C)NC(=S)N1CCC(C(=O)c2ccc(Cl)cc2)CC1	5	-9	42*	-5	-4	9
N/C(=N\N=Cc1ccc2c(c1)OCO2)NN=Cc1ccc2c(c1)OCO2	8	32	-15	-4	66*	-6
Cc1ccc(CN2C(=O)CCC2(C)c2nnnn2Cc2ccccc2)cc1 (stereo not drawn)	.	.	.	.	.	7
Cc1cc(C(=O)Nc2ccncc2)c(C)o1	-2	5	4	-13	5	7
COc1cc(C(=O)Oc2c(CN3CCOCC3)cc(Cl)c3cccnc23)cc(OC)c1OC	27	33	35	-16	69*	15
COc1ccc(-c2ccc(CN3C(CC(C)C)C(=O)N(Cc4cn(Cc5ccco5)nn4)CCS3(=O)=O)cc2)cc1OC (stereo not drawn)	31	-6	-2	2	.	10
COc1ccc(Cl)cc1NC(=O)CN1CCC(n2nnc3cc(C)ccc32)CC1	21	86*	22	-18	15	2
O=C(O)c1ccc(-n2cncn2)c([N+](=O)[O-])c1	15	14	49*	-4	-30	13
C=CCNc1ncnc2c1ncn2[C@H]1CN(Cc2ccc(F)cc2)C[C@@H](CO)O1	6	14	.	-2	.	7
Cc1cccc(NC(=O)CNC(=O)c2ccc(S(=O)(=O)NCc3ccco3)cc2)c1C	6	4	-3	6	.	6
CNc1ccc(Br)cc(C(=O)/C=C/c2cccc(Cl)c2Cl)c1=O	46	106*	?	-20	81*	13
COC(=O)c1cc(S(=O)(=O)N2CCN(c3ccccc3F)CC2)c[nH]1	8	-1	8	-12	0	10
CCOC(=O)c1ccc(CC(=O)c2ccc(O)cc2O)o1	2	1	51*	2	49	5
Cn1c(=O)c2c(-c3ccccc3)n(-c3ccccc3S)cc2n(C)c1=O	-15	9	5	-6	.	4
CCOc1cc(Br)cc(/C=N/NC(=O)c2cccnc2)c1O	2	62*	68*	-1	49	-7
O=C(OCc1ccccc1)N(CCCCN(CCCNCc1ccccc1)C(=O)OCc1ccccc1)CCCNCc1ccccc1	68*	108*	-47	-90*	97*	89*
COc1ccc(C=O)cc1OS(=O)(=O)c1ccc(NC(C)=O)cc1	19	27	-3	-18	27	10
CN(C)c1ccc(NC(=O)Nc2nc(C(N)C3CCCCC3)cs2)cc1 (stereo not drawn)	18	38	.	-16	.	14
O=C(Nc1cccc([N+](=O)[O-])c1)c1ccc([N+](=O)[O-])o1	70*	42	-13	-9	.	21
COc1ccc(NC(=O)C2Cc3c(-c4cccc(C(N)=O)c4)ccnc3O2)cn1 (stereo not drawn)	11	21	.	-12	.	21
SMILES	CF NFkB inh	Peg3 prom inh	EBV LMP1 NFkB	KKLEB tox	MITF TRPM1 inh	HIF-2a inh
Fc1ccc(-c2cn3ccccc3n2)cc1	-20	-246	-3	-17	-20	-154
Cc1ccc(-c2c3c(nc4sc(C(N)=O)c(N)c24)CCC3)cc1	14	-144	-1	1	4	29
O=C1C(Nc2ccccc2)=C(N2CCCCC2)C(=O)c2ccccc21	16	34	5	4	75*	-1
CCOC(=O)c1cnc2c(c(C)nn2-c2ccc(C)cc2)c1Cl	23	101*	4	-3	21	6
CCOC(=O)Cc1c(-c2cccc(Br)c2)nc2c3ccccc3ccn12	.	.	.	.	.	-102
COCCNC(=O)C1(C)CCCN(Cc2csc(-c3ccc(Cl)cc3)n2)C1 (stereo not drawn)	4	10	.	-1	.	-4
CC(CNC1CCCCC1)OC(=O)c1ccccc1 (stereo not drawn)	-7	3	62*	-2	4	-5
COc1cc(-c2csc(N3CCOCC3)n2)cc(OC)c1OC	6	-9	-4	-3	6	-1
C[C@]12CC[C@@H]3c4cc(O)c(O)cc4CC[C@H]3[C@@H]1CC[C@@H]2O	55*	5	-4	16	-4	5
Cc1cccc(S(=O)(=O)NC(=O)C2(C)CCN2C(=O)c2cccc(F)c2)c1 (stereo not drawn)	3	-2	.	1	.	8
COc1ccc(Cc2c(-c3ccc(C)cc3)nc3cc(C)c(Br)c(C)n23)c(C)c1	10	-8	.	-8	.	-38
Oc1ccccc1C=NCCN1CCN(CCN=Cc2ccccc2O)C1c1ccccc1O (stereo not drawn)	6	13	-18	-10	19	10
COc1ccccc1NC(=O)C(=O)N/N=C(\C)CC(=O)Nc1ccccc1C(F)(F)F	9	-23	47*	-2	-15	-15
CCc1ccc(C2C(C#N)=C(N)Oc3cc(N)ccc32)cc1 (stereo not drawn)	8	50*	4	3	-5	13
COc1ccc(-c2nc3c4ccccc4ccn3c2Cc2ccccc2C(F)(F)F)cc1OC	-8	7	.	-6	.	-30
CC(C)(C)c1nn(-c2ccccc2)c2[nH]c(=O)c(CNCc3ccco3)cc12	-4	-10	1	12	67*	27
CC(C)c1ccccc1NC(=O)COC(=O)CCN1C(=O)/C(=C\C=C\c2ccccc2)SC1=S	-15	-3	10	14	63*	82*
O=C(Nc1cccc2c1CCCC2)c1ccc(Cl)c([N+](=O)[O-])c1	7	26	0	4	-3	15
Cc1ccc(NC(=O)c2ccc([N+](=O)[O-])s2)cc1S(=O)(=O)N1CCOCC1	37	11	-5	-16	92*	29
CCOc1cc(CNC(C)(C)CO)cc(Br)c1OCc1ccc(Cl)cc1Cl	21	58*	0	-14	-5	-25
O=C(NC(Nc1nc2ccc([N+](=O)[O-])cc2s1)(C(F)(F)F)C(F)(F)F)c1ccccc1Cl	45	65*	53*	-53*	75*	15
